According to PubChem BioAssay (NCI):
This is part of a sample that, as a whole, favours compounds with a hit. Of some 83,000 tested, about 20% had one in any assay.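 For each line, cells grew in 96-well plates with the test compound present at a single concentration for 48 hours.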 Unmarked numbers belong to inactive results. Calls of active or inactive are those of the source. How the source made its calls: active means growth percent below 10; inactive means the rest.

System: CAKI-1 renal
Assay: NCI-60 one-dose screen, 48 h (100 = growth as untreated, 0 = no growth, -100 = all killed)
Conditions: 10 µM unless noted

Going from Cc1ccc(N2C(=O)c3cccc4c(N)c(S(=O)(=O)O)cc(c34)C2=O)cc1 to O=S(=O)(O)c1cccc2cccnc12, the growth falls from 108% to 96.1%.

Compared with Clc1ncnc2nc[nH]c12, N#Cc1ccc2nc[nH]c2c1 is lower in growth: 108% for the first, 95% for the second.

First: C/C(=N\Nc1ccc([N+](=O)[O-])cc1[N+](=O)[O-])c1ccc(Br)cc1
Second: O=C(OCC1CCCO1)c1ccc([N+](=O)[O-])cc1 (stereo not drawn)
The growth of the first is lower: 98.1% for the first, 106% for the second.

Going from N#Cc1ccc(OC(=O)Nc2c(Cl)cc(Cl)cc2Cl)cc1 to CN1C(=O)NC(c2ccc(Cl)cc2)(c2ccc(Cl)cc2)C1=O, the growth rises from 89.7% to 92.9%.

Going from Nc1ncnc2c1ncn2C1OC(CO)C2OC21 (stereo not drawn) to Cc1ccc(C)c(CN(C)C)c1O, the growth rises from 106% to 114%.

Compared with CN(C)c1ccc(/C=C/C(=O)c2ccc(NC(N)=O)cc2)cc1, Cc1ccccc1CC(N)C(=O)O (stereo not drawn) is higher in growth: 87.8% for the first, 96.6% for the second.

Compared with NC(=O)N1CCOCC1, S=CN1CCCCC1 is lower in growth: 115% for the first, 97.2% for the second.

Going from S=C(NCc1ccccc1)N1CCC(CCCC2CCN(C(=S)NCc3ccccc3)CC2)CC1 to O=S(=O)(O)c1cccnc1, the growth rises from 86.6% to 95.2%.

System: A498 renal
Assay: as above
Conditions: 10 µM unless noted

First: O=C(O)Cc1ccccn1
Second: Cc1ccccc1CC(N)C(=O)O (stereo not drawn)
The growth of the first is lower: 94.4% for the first, 109% for the second.

Going from CC(C)(C)CC1(C)NC(=O)NC1=O (stereo not drawn) to C=CCS(C)(=O)=O, the growth falls from 120% to 105%.

Compared with COc1cc(CC#N)c([N+](=O)[O-])cc1OC, C/C(=N\Nc1ccc([N+](=O)[O-])cc1[N+](=O)[O-])c1ccc(Br)cc1 is lower in growth: 107% for the first, 102% for the second.

First: Cc1cc2nc(C)c(C)nc2cc1C
Second: Cc1ccc(C)c(CN(C)C)c1O
The growth of the first is higher: 114% for the first, 94.2% for the second.

First: NCC(O)C(O)C(O)C(O)CO (stereo not drawn)
Second: CCOC(=O)c1ccc(NC(C)=O)o1
The growth of the first is higher: 98.6% for the first, 63% for the second.

Going from CCNc1ccc2ccccc2c1N=Nc1ccc(N=Nc2ccccc2)cc1 to CC(=O)N=c1ccc2nc3c(cc(N)c4ccccc43)oc-2c1, the growth falls from 137% to 80.5%.

First: O=Cc1ccc(O)c(O)c1
Second: O=C(O)c1cc(I)ccc1O
The growth of the first is lower: 88.4% for the first, 126% for the second.

Going from CC(=O)C1C(=O)C(=O)N(c2cccc([N+](=O)[O-])c2)C1=O (stereo not drawn) to Cc1ccc(N2C(=O)c3cccc4c(N)c(S(=O)(=O)O)cc(c34)C2=O)cc1, the growth rises from 79.2% to 136%.

First: C1Cc2onc(-c3noc4c3CCC4)c2C1
Second: O=C(OCC1CCCO1)c1ccc([N+](=O)[O-])cc1 (stereo not drawn)
The growth of the first is higher: 136% for the first, 82.2% for the second.

Compared with O=C(OCc1ccccc1)n1nnc2ccccc21, S=C(NCc1ccccc1)N1CCC(CCCC2CCN(C(=S)NCc3ccccc3)CC2)CC1 is lower in growth: 124% for the first, 121% for the second.

Compared with CN1CCCN(C(c2ccccc2)c2ccc(Cl)cc2)CC1 (stereo not drawn), CN1C(=O)NC(c2ccc(Cl)cc2)(c2ccc(Cl)cc2)C1=O is higher in growth: 56.1% for the first, 110% for the second.

Going from COc1ccc(/C=C\C(=O)/C=C/c2ccc(OC)cc2)cc1 to CN(C)c1ccc(/C=C/C(=O)c2ccc(NC(N)=O)cc2)cc1, the growth falls from 174% to 115%.

First: CCOC(=O)c1cc(Cl)c(O)c(Cl)c1
Second: N#Cc1ccc(OC(=O)Nc2c(Cl)cc(Cl)cc2Cl)cc1
The growth of the first is lower: 104% for the first, 125% for the second.

First: NNc1ncccn1
Second: O=S(=O)(O)c1cccc2cccnc12
The growth of the first is lower: 91.7% for the first, 104% for the second.

Compared with CCCC1OC(c2ccco2)OCC1CC (stereo not drawn), Nc1ncnc2c1ncn2C1OC(CO)C2OC21 (stereo not drawn) is lower in growth: 94.6% for the first, 85.4% for the second.

First: Clc1ncnc2nc[nH]c12
Second: N#Cc1ccc2nc[nH]c2c1
The growth of the first is higher: 101% for the first, 98.7% for the second.

Going from NC(=O)N1CCOCC1 to S=CN1CCCCC1, the growth rises from 92.7% to 105%.

Compound O=S(=O)(O)c1cccnc1 has a growth of 101%.

CN(C)CCOC(=O)Nc1ccc(Cc2ccc(NC(=O)OCCN(C)C)cc2)cc1 gave a growth of 126% [100 µM].

In the case of CCCCc1ccc2nc(NC(=O)OC)[nH]c2c1, the growth is reported as -5.63% (active).
